We go through 36 compounds from PubChem BioAssay.

The structures appear in SMILES notation.

The assay concerns Chordin-like protein 2 (CHRDL2). The assay is described as follows: compounds binding chordin-like 2 – biochemical, small-molecule microarray, 635 nm fluorescence, primary screen (AID 1126).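 Also: printed compound slides probed with Chrdl2 protein at 4 µg/mL for 1 h at 4 C; score merges 667 nm emission intensity with signal to noise over three replicate slides.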 The following applies: fluorescence 635 nm, higher = more signal.
As to `COC(=O)[C@@]1(Cc2ccc(OC)cc2)[C@@H]2[C@@H](CC(=O)[C@H]2CC(=O)C(=O)N(C)C)CN1C(=O)c1ccccc1`, the composite z-score is -0.875. With `COC(=O)C(CC#Cc1ccc2c(c1)[C@]1(C(=O)N2)[C@H](C(=O)N2CCCCCCC2)[C@H]2C(=O)O[C@H](c3ccccc3)[C@H](c3ccccc3)N2[C@@H]1c1ccc(OCCO)cc1)C(=O)OC`, the composite z-score was 1.57. Regarding `COc1ccc(CCNC(=O)[C@@]2(c3ccc([N+](=O)[O-])cc3)CC(=O)N(C3CCCCC3)[C@@H]2c2ccc(CO)cc2I)cc1`, the composite z-score came to 0.252.

The compound `COc1c(C)cc(-c2cc3c(c(CCc4ccccc4)n2)[Si](C(C)C)(C(C)C)O[C@H]3c2ccccc2)cc1C` yielded a composite z-score of -0.2.

In the case of `CCCCC(=C=CC[C@@H](O)c1ccccc1OCCO)C[C@@H](O)c1ccccn1`, the composite z-score turned out to be 0.179. For `[N-]=[N+]=NCc1ccccc1C[C@]1(C(=O)N2CCCCC2)COC(c2ccc(OCCCO)cc2)=N1` the value was 0.0846; for `COc1cccc(C)c1NC(=O)O[C@H]1[C@H](OC(=O)Nc2ccccc2-c2ccccc2)[C@@H](OC(=O)Nc2ccccc2-c2ccccc2)[C@@H](OC)O[C@@H]1CO`, 0.0298.

`O=C1C2C=CC(C(O)c3ccccn3)N(Nc3ccc([N+](=O)[O-])cc3)C2C(=O)N1c1ccccc1` (stereo unspecified): the composite z-score was -0.421. As to `CCOC(=O)C1=C[C@@H](C(C)(C)C)N(S(=O)(=O)c2ccc(C)cc2)[C@H]1c1ccc(OC)cc1`, the composite z-score came to 0.209. Compound `O=C1NC(=O)C2C1C=CC(C(O)C(c1ccccc1)c1ccccc1)N2Nc1ccccn1` (stereo unspecified) gave a composite z-score of 0.691. For `CCCCCCc1nc(-c2ccc(OC)nc2)c(C)c2c1[Si](C(C)C)(C(C)C)OC2` the value was 0.492.

`CC(C)Cc1ccc(CN2CC[C@@H](NC(=O)c3ccccc3)C2)cc1` showed a composite z-score of 0.345. As for `COCCOC(=O)N1C(=O)[C@@]2(c3cc(C#CC4=CCCCC4)ccc31)[C@H](c1ccc(O)cc1)N1[C@H](c3ccccc3)[C@H](c3ccccc3)OC(=O)[C@H]1[C@@H]2C(=O)N1CCc2cc(OC)c(OC)cc2C1`, the composite z-score was -0.329.

The compound `Cc1ccc(S(=O)(=O)N2[C@@H](c3ccccc3)C(C(=O)O)=CC[C@H]2c2ccc(F)cc2)cc1` had a composite z-score of -1.09. For `COc1ccc([Si](C)(C)[C@H]2[C@H](CC(=O)N3CCC[C@H]3CO)O[C@@]3(C(=O)N(Cc4cccc(N5CCCCC5=O)c4)c4ccccc43)[C@@H]2C)cc1` the value was 1.19. Under `[N-]=[N+]=Nc1ccccc1C[C@@]1(C(=O)NCc2ccccc2)N=C(c2ccc(OCCCO)cc2)O[C@@H]1c1ccccc1` stands 0.621; under `[N-]=[N+]=NCc1ccccc1[C@H]1OC(c2ccc(OCCCO)cc2)=N[C@@]1(CCS(=O)(=O)c1ccccc1)C(=O)O`, -0.692. For `CCOC(=O)C[C@H]1[C@H](OC(=O)c2cc3ccccc3oc2=O)[C@@H](NC(=O)Cc2ccc(OC)cc2)c2cc(OCCCO)ccc2N1C(=O)Cc1ccc(OC)cc1` the value was 0.441. Turning to `C=C(C(=O)CC[C@@H](OC(=O)c1ccccc1-c1ccccc1C(=O)O)c1cccc(OCCO)c1)C(C)C`, the composite z-score was 1.26. On to `COC(=O)[C@@]1(Cc2ccc(F)cc2)[C@@H]2C(=CC(=O)[C@H]2CC(=O)C(=O)N2CCCC2)CN1C(=O)c1ccccc1`, for which the composite z-score was found to be 0.484. For `CC(C)(C)OC(=O)CC[C@]1(C(N)=O)N=C(c2ccc(OCCCO)cc2)O[C@H]1c1ccccc1N=[N+]=[N-]` the value was -0.416; for `COc1ccc([Si](C)(C)[C@@H]2[C@@H](CC(=O)N3CCC[C@H]3CO)O[C@]3(C(=O)N(Cc4cccc(N5C(=O)c6cccc7cccc5c67)c4)c4ccccc43)[C@H]2C)cc1`, 0.568; for `COC(=O)C(CC#Cc1ccc2c(c1)[C@]1(C(=O)N2)[C@H](c2ccccc2OCCO)N2[C@H](c3ccccc3)[C@H](c3ccccc3)OC(=O)[C@H]2[C@@H]1C(=O)N1CCN(c2ncccn2)CC1)C(=O)OC`, 1.1. For `COc1ccc(C(=O)Nc2ccc(CN3C(=O)[C@]4(O[C@H](CC(=O)N(CCO)Cc5ccccc5)[C@@H]([Si](C)(C)c5ccc(OC)cc5)[C@@H]4C)c4ccccc43)cc2)cc1` the value was 1.18; for `COCCOC(=O)N1C(=O)[C@@]2(c3cc(C#CCCO)ccc31)[C@H](c1ccc(O)cc1)N1[C@H](c3ccccc3)[C@H](c3ccccc3)OC(=O)[C@H]1[C@@H]2C(=O)NC[C@H](O)c1ccccc1`, 0.181.

Compound `COc1ccc(NN2C(C(O)c3ccccc3)C=CC3C(=O)N(C4CCCCC4)C(=O)C32)cc1` (stereo unspecified) yielded a composite z-score of -0.223.

On to `COc1ccc([Si](C)(C)[C@H]2[C@H](CC(=O)N(CCO)Cc3ccccc3)O[C@@]3(C(=O)N(Cc4ccc(N5C(=O)c6cccc7cccc5c67)cc4)c4ccccc43)[C@@H]2C)cc1`, for which the composite z-score was determined as 0.71. Turning to `COc1ccc([Si](C)(C)[C@H]2[C@H](CC(=O)N3CCC[C@H]3CO)O[C@@]3(C(=O)N(C)c4c(Br)cc(C)cc43)[C@@H]2C)cc1`, the composite z-score came out at 1.38. Under `COCCOC(=O)N1C(=O)[C@@]2(c3cc(C#CCCO)ccc31)[C@H](C(=O)N1CCN(c3ncccn3)CC1)[C@H]1C(=O)O[C@H](c3ccccc3)[C@H](c3ccccc3)N1[C@@H]2c1ccc(OCCO)cc1` stands 0.372; under `COc1ccc([Si](C)(C)[C@H]2[C@H](CCO)O[C@@]3(C(=O)N(Cc4ccccc4)c4ccc(NC(=O)[C@H](C)O)cc43)[C@@H]2C)cc1`, 0.0883; under `COc1cc(CO)cc(I)c1O[C@H]1C=C(C(=O)NCCO)C[C@@H](N(CCN2CCOCC2)C(=O)C2CCCO2)[C@@H]1O` (stereo partly specified), 0.365. Under `O=C(c1ccccc1)N1Cc2ccccc2C[C@@]2(N=C(c3ccc(OCCCO)cc3)O[C@H]2c2ccccc2)C1=O` stands 0.639; under `COCCCNC(=O)[C@@]1(Cc2ccccc2I)c2ccccc2C(=O)N(Cc2ccccc2OC)[C@H]1c1ccc(CO)cc1`, -1.82. Under `CN(C)C(=O)[C@]1(CCS(=O)(=O)c2ccccc2)N=C(c2ccc(OCCCO)cc2)O[C@@H]1c1ccccc1CN=[N+]=[N-]` stands -0.109.

Compound `C=CCC(OC(C)=O)[C@@H]1[C@@H](N(Cc2ccc(-c3ccccc3)cc2)C(=O)Cc2ccc(OC)cc2)c2cc(OCCCO)ccc2N1C(=O)c1ccc2ccccc2c1` (stereo partly specified) gave a composite z-score of -0.225. As to `COc1cccc(C)c1NC(=O)O[C@H]1[C@H](OC(=O)Nc2ccccc2)[C@@H](OC(=O)Nc2ccccc2)[C@@H](OC)O[C@@H]1CO`, the composite z-score was determined as 0.174.
